What all share (test): NCI-60 one-dose screen, 48 h (100 = growth as untreated, 0 = no growth, -100 = all killed)
What all share (conditions): 10 µM unless noted

In test [1] the test system is NCI-H23 lung.
Test [2] deals with NCI-H226 lung.
Test [3] relates to NCI-H322M lung.
Test [4] has as its system HOP-62 NSCLC.
For test [5], the system named is NCI-H460 lung.
The subject of test [6] is HOP-92 NSCLC.
Test [7] has as its system NCI-H522 lung.
Test [8] relates to A549/ATCC NSCLC.
The subject of test [9] is 786-0 renal.
In test [10] the test system is DU-145 prostate.
The subject of test [11] is K-562 leukemia.
Test [12] deals with MALME-3M melanoma.
For test [13], the system named is MDA-MB-231 breast.
The subject of test [14] is RXF 393 renal.
Test [15] has as its system SF-268 CNS.
Test [16] has as its system SF-295 CNS.
Test [17] relates to SF-539 CNS.
The test system of test [18] is UACC-257 melanoma.
Test [19] has as its system M14 melanoma.
For test [20], the system named is COLO 205 colon.

About 83,000 compounds went through this panel and 20% of them were active in at least one assay; those are over-represented in the sample as a whole.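 Compound tested at a single concentration for 48 hours in 96-well plates; a percent growth value below 10 was scored as active.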 Unmarked numbers belong to inactive results. Active and inactive are the calls of the source.

Take `CCc1ccc(Oc2c(-c3ccc(OCc4ccc(Cl)cc4)cc3O)nn(C)c2C(F)(F)F)cc1`: the growth was -14.2% (active) in test [1]; 6.86% (active) in test [2]; 13.6% in test [3]; -35.2% (active) in test [4]; -20% (active) in test [5]; -25.3% (active) in [6]. For the same compound, the growth in [7] was -33.5% (active); in [8], 3.73% (active); in test [9], -37% (active); in test [10], 15%; in test [11], 2.43% (active); in [12], -27.6% (active). Moreover, the growth in test [13] was -55.7% (active); in test [14], -43.3% (active); in test [15], 12.6%; in test [16] it was -11.1% (active); in test [17] it was 2.68% (active); in [18] it was -18.3% (active). Also, the growth in test [19] was 1% (active).
`COc1ccc(N)c(N)c1`: the growth in [1] was 96.4%; in test [2], 113%; in test [3], 95.4%; in test [4], 105%; in [5], 105%; in test [6], 92.5%. Moreover, the growth was 81.4% in test [7]; 98.1% in test [8]; 102% in test [9]; 111% in test [10]; 97.8% in test [11]; 91.7% in test [12]. The growth was 105% in test [13]; 105% in test [14]; 117% in test [15]; 99.1% in test [16]; 97.4% in [17]; 114% in test [18]. In addition, the growth in test [19] was 101%.
For the compound `NS(=O)(=O)c1ccc(-n2nc(C(=O)N/N=C\c3ccc(F)cc3)cc2-c2ccc(Br)cc2)cc1`, the growth is 83.9% in [1]; 81.9% in test [2]; 94.3% in test [3]; 65.3% in [4]; 84.1% in test [5]; 67.8% in [6]. For the same compound, the growth was 54.2% in test [7]; 74.3% in [8]; 106% in [9]; 93.4% in test [10]; 18% in [11]; 68.3% in test [12]. The growth in [13] is 85.3%; in test [14], 77.8%; in test [15] it was 82.2%; in [16], 74.6%; in [17] it was 89.7%; in [18] it was 86.1%. Further, the growth in [19] is 79.7%.
Turning to `COc1cccc(-c2nc(-c3ccc(NC(=O)C(C)C)cc3)[nH]c2-c2ccnc(Br)c2)c1`, the growth in test [1] was 51.3%; in [2], 43.5%; in [3], 43.7%; in test [4], 24.1%; in [5], 31.8%; in test [6], 43.4%. Also, the growth in [7] is 19.5%; in [9], -14.1% (active); in [20], 30.1%; in test [10], 61.4%; in test [11], 1.17% (active); in test [12], 34.4%. Also, the growth in [13] was 52.3%; in test [14] it was -31% (active); in test [15], 51.6%; in [16] it was -42.9% (active); in [17], 16%; in test [18] it was 52.8%. Also, in test [19], the growth is 40.2%.
On to `CC(=O)CC[C@H]1C(=O)N[C@@H](C(C)C)C(=O)N[C@@H](Cc2cc(O)cc(F)c2)C(=O)N2CCC[C@H](N2)C(=O)O[C@H](/C(C)=C/C=C/C(=O)OC(C)(C)C)C/C=C/C=C/[C@H](O)[C@H](C)[C@H]1O`, for which the growth was 42.2% in [1]; 76.8% in test [2]; 69.2% in test [3]; 44.9% in test [4]; 13.3% in [5]; 55.2% in test [6]. For the same compound, the growth is 43.8% in test [7]; 36.2% in test [9]; 51.7% in [20]; 42.6% in test [10]; 21.6% in [11]; 73.6% in [12]. For the same compound, the growth is 47.5% in [13]; -5.28% (active) in test [14]; 54.4% in test [15]; 50.2% in test [16]; 66.8% in test [17]; 53% in [18]. Also, the growth in test [19] is 54.9%.
`CCN(CC)CCNc1nc2ccccc2c2c(=O)c3cc(Cl)ccc3sc12`: the growth was 79.7% in [1]; 91.7% in [2]; 87.5% in test [3]; 76.7% in test [4]; 8.93% (active) in test [5]; 28.6% in test [6]. The growth is 63.9% in test [7]; 74.5% in test [9]; 43% in test [10]; -25.5% (active) in [11]; 88.4% in [12]; -2.23% (active) in test [13]. The growth was 79.1% in [14]; 62.1% in [15]; 29.2% in [16]; 67.2% in test [17]; 93.2% in test [18]; 31% in test [19].
Turning to `COc1ccc(C(=O)/C=C/c2sc(Cl)nc2Cl)cc1`, the growth in [1] was 8.44% (active); in test [2] it was 40.7%; in test [3], 93.1%; in [4] it was 68.3%; in test [5], 29.5%; in test [6] it was 32.8%. The growth was 19.1% in test [7]; 18.5% in [9]; 1.55% (active) in test [20]; 61.9% in test [10]; 9.56% (active) in test [11]; 32.1% in test [12]. Besides, the growth in test [13] is 38.7%; in test [14] it was 24.6%; in [15] it was 31.9%; in [16], 52.3%; in [17], -20.5% (active); in [18] it was 72.8%. For the same compound, in test [19], the growth was 6.12% (active).
On to `COc1ccc(-c2[nH]ncc2-c2cc3c(c(OC)c2)OCC(=O)N3)cc1`, for which the growth is 30% in test [1]; 61.8% in test [2]; 43% in [3]; 27.2% in [4]; 5.89% (active) in test [5]; 63% in test [6]. In addition, the growth in test [7] is -47.2% (active); in test [9], 27%; in test [20] it was -24.9% (active); in [10], 14.8%; in test [11], 12.6%; in [12] it was 57.3%. For the same compound, the growth in test [13] is 7.86% (active); in test [14], -35.1% (active); in [15], 54%; in test [16], 9.29% (active); in test [17], -23.9% (active); in test [18] it was 59.8%. For the same compound, the growth in test [19] was 11.6%.

These data come from PubChem BioAssay (NCI).
